Over roughly 18,000 sequences, “log2 normalized intensity” has its median near 0.36; the highest 2% begin near 7.3. What follows is part of a selection rich in the highest values, with near analogues and random picks from the rest.
target: T1, HNF4alpha8 (COS-7 nuclear extract) (Homo sapiens, UniProt P41235-5 1-452); assay: protein-binding microarray; COS-7 nuclear extract on double-stranded Agilent 4x180k PBM; binding buffer, salt, pH and temperature not given in the material; high values mean tight binding; conditions: chain copies: 2; label: 3' end of strand 1 on the slide; dsDNA, one strand shown
T1 sequence: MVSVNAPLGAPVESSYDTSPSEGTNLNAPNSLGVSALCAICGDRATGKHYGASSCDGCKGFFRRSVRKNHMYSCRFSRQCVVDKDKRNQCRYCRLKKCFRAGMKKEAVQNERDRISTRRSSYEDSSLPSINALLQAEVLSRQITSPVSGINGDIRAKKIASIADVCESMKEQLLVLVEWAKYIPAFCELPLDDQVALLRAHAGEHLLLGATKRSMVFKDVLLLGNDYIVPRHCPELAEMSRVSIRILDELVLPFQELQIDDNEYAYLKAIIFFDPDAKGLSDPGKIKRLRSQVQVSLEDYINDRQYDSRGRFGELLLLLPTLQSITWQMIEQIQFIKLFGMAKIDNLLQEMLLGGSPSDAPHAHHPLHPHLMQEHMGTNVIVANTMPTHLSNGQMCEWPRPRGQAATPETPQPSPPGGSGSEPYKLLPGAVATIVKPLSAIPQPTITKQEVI
Summary of the method: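 Using CaPO4, COS-7 cells were transiently transfected with a human HNF4α isoform expression vector, and their nuclear extracts were applied to a custom Agilent SurePrint G3 4x180k double-stranded oligonucleotide array (~60 nt; ~44,000 test sequences in quadruplicate). Bound HNF4α was imaged at 2-µm resolution with an Agilent G2565CA scanner. Agilent software supplied the background-corrected, normalized gProcessedSignal that serves as the binding signal.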

Point of comparison: “GAGGCTGAAGTGAAGTTACAAAGGTCACACGCCTAGGGAGATTAGAGTATCGGTCGA”, binding signal 6.46 log2 normalized intensity. Against it:
- ACCTTTGACCTGGTACTATGACCTTTCACCGCCTAGGGAGATTAGAGTATCGGTCGA — higher, 7.83 log2 normalized intensity
- TGGTACTATGACCTTTCACCTTTTAGCTTGGCCTAGGGAGATTAGAGTATCGGTCGA — lower, 6.25 log2 normalized intensity
- GAGTGACCTGGTATTGCAAGTATTTCACCCGCCTAGGGAGATTAGAGTATCGGTCGA — lower, 1.59 log2 normalized intensity
- TGACCTGGTACTATGACCTTTCACCTTTTAGCCTAGGGAGATTAGAGTATCGGTCGA — higher, 7.78 log2 normalized intensity
- TTCACCTTTCGCCCTTTGTCCTATGACTCTGCCTAGGGAGATTAGAGTATCGGTCGA — lower, 5.44 log2 normalized intensity
- CTATGACCTTTCACCTTTTAGCTTGGCATGGCCTAGGGAGATTAGAGTATCGGTCGA — lower, 5.08 log2 normalized intensity
- CCCCAAAAACTTGGACTCTATAGCCTATGCGCCTAGGGAGATTAGAGTATCGGTCGA — lower, 2.66 log2 normalized intensity
- TGGGGACCTTTGGGCTCTGACCCGAAGGGTGCCTAGGGAGATTAGAGTATCGGTCGA — lower, 2.6 log2 normalized intensity
- CTTTTGAGTTTCTACCATAGACCCTGTTGGGCCTAGGGAGATTAGAGTATCGGTCGA — lower, 0.898 log2 normalized intensity
- CTAACCAGCTCTATCAGTCTGGGTCCAGTCGCCTAGGGAGATTAGAGTATCGGTCGA — lower, 2.82 log2 normalized intensity
- CCCCCGGCTCTACGCAAGTGGTACCTCCCGGCCTAGGGAGATTAGAGTATCGGTCGA — lower, 2.76 log2 normalized intensity
- CTTGGCACTTAGCACAAGTGACTATTCTGGGCCTAGGGAGATTAGAGTATCGGTCGA — lower, 0.0244 log2 normalized intensity
- AGGCAAAGGTGTCAGGACCTTTCTTTATGGGCCTAGGGAGATTAGAGTATCGGTCGA — lower, 0.451 log2 normalized intensity
- TCCTTTTCTTTCACATACAAAATTTACTTTGCCTAGGGAGATTAGAGTATCGGTCGA — lower, 1.75 log2 normalized intensity
- GCAGAAGGTGTTTCAGATGGACCAAAGGTCGCCTAGGGAGATTAGAGTATCGGTCGA — lower, 6.13 log2 normalized intensity
- ATCAAAGGCTTCTAGAAGAGGTTAAAGACCGCCTAGGGAGATTAGAGTATCGGTCGA — lower, 1.58 log2 normalized intensity
- TCACAAAGGGCTGAGGTTAAAGTCCACATTGCCTAGGGAGATTAGAGTATCGGTCGA — higher, 8.03 log2 normalized intensity
- AAGGGCTGAGGTTAAAGTCCACATTCTTTAGCCTAGGGAGATTAGAGTATCGGTCGA — higher, 6.82 log2 normalized intensity
- CTGAGGTTAAAGTCCACATTCTTTAGCATAGCCTAGGGAGATTAGAGTATCGGTCGA — lower, 6.12 log2 normalized intensity
- AAGCTTCACAAAGGGCTGAGGTTAAAGTCCGCCTAGGGAGATTAGAGTATCGGTCGA — higher, 7.44 log2 normalized intensity
- CTCTGTATTGTAAAAGAAAGTGAGCAGGCAGCCTAGGGAGATTAGAGTATCGGTCGA — lower, -0.689 log2 normalized intensity
- ATGACCCAAACTTCACAAAAATGAGTGCAAGCCTAGGGAGATTAGAGTATCGGTCGA — lower, -0.806 log2 normalized intensity
- GGGCGAGAGAGTTCTATGGGATGACCTTTGGCCTAGGGAGATTAGAGTATCGGTCGA — higher, 6.82 log2 normalized intensity
- TTCTTTTTGAAGCAAAGCCTTTGAGCAGATGCCTAGGGAGATTAGAGTATCGGTCGA — lower, 0.807 log2 normalized intensity
- AGAGAGTTCTATGGGATGACCTTTGAGCAAGCCTAGGGAGATTAGAGTATCGGTCGA — higher, 7.89 log2 normalized intensity
- GTTCTATGGGATGACCTTTGAGCAATAGGAGCCTAGGGAGATTAGAGTATCGGTCGA — lower, 6.05 log2 normalized intensity
- TGACAAGCAAACACAAACTATGACCTTTGAGCCTAGGGAGATTAGAGTATCGGTCGA — higher, 9.22 log2 normalized intensity
- CAGCAACACTCTACTACTTGACCTTTGAAAGCCTAGGGAGATTAGAGTATCGGTCGA — higher, 6.62 log2 normalized intensity
- AGCAAACACAAACTATGACCTTTGAAACTTGCCTAGGGAGATTAGAGTATCGGTCGA — higher, 7.82 log2 normalized intensity
- ACACAAACTATGACCTTTGAAACTTACATTGCCTAGGGAGATTAGAGTATCGGTCGA — higher, 6.68 log2 normalized intensity
- AGTCTCAAAGGTCAGATGACAGAATTGGTCGCCTAGGGAGATTAGAGTATCGGTCGA — lower, 4.15 log2 normalized intensity
- GATAACATCTGGACTTTACACAGACCTTTAGCCTAGGGAGATTAGAGTATCGGTCGA — lower, 4.07 log2 normalized intensity
- CCCCTTCTGTTTCCAGAAATCTGACCTCTGGCCTAGGGAGATTAGAGTATCGGTCGA — lower, 5.06 log2 normalized intensity
- AGCTGACGCCCCACCCCCTCCACCCCTGCCGCCTAGGGAGATTAGAGTATCGGTCGA — higher, 6.68 log2 normalized intensity
- CAATGTGACTGGAGCAGAGCGATCAAAGGTGCCTAGGGAGATTAGAGTATCGGTCGA — lower, 1.37 log2 normalized intensity
- TGCAGCCCTGCCACTCTTTTTTAGACTTTGGCCTAGGGAGATTAGAGTATCGGTCGA — lower, 4.39 log2 normalized intensity
- GACCTCTGCCCTTCCACCCACTTTATCTTCGCCTAGGGAGATTAGAGTATCGGTCGA — lower, 3.59 log2 normalized intensity
- ACTACCTCTTTAGGCTGGACTCTGACCCATGCCTAGGGAGATTAGAGTATCGGTCGA — higher, 7.54 log2 normalized intensity
- CTCTTTAGGCTGGACTCTGACCCATTCCTTGCCTAGGGAGATTAGAGTATCGGTCGA — lower, 5.82 log2 normalized intensity
- CCACTCTTTTTTAGACTTTGACCTCCATATGCCTAGGGAGATTAGAGTATCGGTCGA — higher, 8.93 log2 normalized intensity
- CTGACCTCTTTTGGATTTTTCCATATCTGTGCCTAGGGAGATTAGAGTATCGGTCGA — lower, 1.57 log2 normalized intensity
- ATGACCTCTTTTAGTAACTGACTTTAACTTGCCTAGGGAGATTAGAGTATCGGTCGA — lower, 1.03 log2 normalized intensity
- ACCAGACTACCTCTTTAGGCTGGACTCTGAGCCTAGGGAGATTAGAGTATCGGTCGA — lower, 4.7 log2 normalized intensity
- CCCTGCCACTCTTTTTTAGACTTTGACCTCGCCTAGGGAGATTAGAGTATCGGTCGA — higher, 10.2 log2 normalized intensity
- GCTTATCTGGGAGGGGGAGGTTTTGTGTCTGCCTAGGGAGATTAGAGTATCGGTCGA — lower, 0.884 log2 normalized intensity
- AAATGTAATCAGCAAGTTTTATATGAAAACGCCTAGGGAGATTAGAGTATCGGTCGA — lower, 0.415 log2 normalized intensity
- CTGTGGTCATTAATTAACTTGTGTTCAGAGGCCTAGGGAGATTAGAGTATCGGTCGA — lower, 1.07 log2 normalized intensity
- TGTTCTTTACTTCCTTTTGTTCCTGCTCTAGCCTAGGGAGATTAGAGTATCGGTCGA — lower, 1.67 log2 normalized intensity
- AGTCTGCTCAAGTCTTTTAGAATGTGGATGGCCTAGGGAGATTAGAGTATCGGTCGA — lower, 1.71 log2 normalized intensity
- TCAGTTGCAGAAAAACAGGTTCTGCAACACGCCTAGGGAGATTAGAGTATCGGTCGA — lower, 0.876 log2 normalized intensity
- ATTACCAATGAGAAACCTCAAAGGTTAGGGGCCTAGGGAGATTAGAGTATCGGTCGA — lower, 0.852 log2 normalized intensity
- GAGCAAAGGGCATGGAGGATTTAGATAACAGCCTAGGGAGATTAGAGTATCGGTCGA — lower, 0.728 log2 normalized intensity
- TATCTTGTGACCTTTGACTCATTATCCCCCGCCTAGGGAGATTAGAGTATCGGTCGA — higher, 7.09 log2 normalized intensity
- ATTCTCTTATCTACTTTAAGATTTGACCCTGCCTAGGGAGATTAGAGTATCGGTCGA — lower, 5.76 log2 normalized intensity
- TTAAGATTTGACCCTTGGCCAGGTGCAGTGGCCTAGGGAGATTAGAGTATCGGTCGA — lower, 5.41 log2 normalized intensity
- CTGAACTTTAAACTGGTGTGTCTTGCCTTTGCCTAGGGAGATTAGAGTATCGGTCGA — lower, 2.42 log2 normalized intensity
- AAACTTATCTTGTGACCTTTGACTCATTATGCCTAGGGAGATTAGAGTATCGGTCGA — higher, 7.16 log2 normalized intensity
- CTTATCTACTTTAAGATTTGACCCTTGGCCGCCTAGGGAGATTAGAGTATCGGTCGA — higher, 7.78 log2 normalized intensity
- ATCTGACCTTTGGTTAACTTCTTAACTTGGGCCTAGGGAGATTAGAGTATCGGTCGA — lower, 3.5 log2 normalized intensity
- AGTGGTTTAAAAACTTATCTTGTGACCTTTGCCTAGGGAGATTAGAGTATCGGTCGA — higher, 7.47 log2 normalized intensity
- TTTAAAAACTTATCTTGTGACCTTTGACTCGCCTAGGGAGATTAGAGTATCGGTCGA — higher, 8.96 log2 normalized intensity

— paper PMC10726135, “HNF4α isoforms regulate the circadian balance between carbohydrate and lipid metabolism in the liver”
